Assay [1] is described as follows: rapamycin-like changes in RPL19A-GFP expression – cell-based, S. cerevisiae, multiplex flow cytometry, primary screen (AID 1862; in the data active means percent of DMSO control GFP below about 86%;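 further: lower values mimic rapamycin by blocking the RPL19A rise seen in DMSO cells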). To be noted: S. cerevisiae RPL19A-GFP strain, flow cytometry fluorescence, 3 h; at 10 µM; stronger effect = lower value.
Assay [2] is described as follows: TOR pathway RTG branch CIT2 reporter changes – S. cerevisiae, GFP fusion, multiplex flow cytometry, primary screen (AID 1870;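 active means percent response above a set limit, the screen-wide mean plus 3 SD, cut at about 130% in these data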;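 further: barcoded CIT2-GFP strain pooled with four other GFP strains with rapamycin as positive control; median GFP fluorescence per well over plate mean of DMSO wells so 100% = DMSO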). The note with it: S. cerevisiae CIT2-GFP expression, 3 h, at 10 µM, stronger effect = higher value. In general terms: A flow cytometer gives signals particle by particle.
Assay [3] is described as follows: TOR pathway LAP4-GFP level changes – S. cerevisiae, multiplex flow cytometry, primary screen (AID 1873;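 active means GFP signal, as percent of the solvent control, above the screen mean plus 3 SD, about 149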). To be noted: S. cerevisiae LAP4-GFP expression, 3 h, at 10 µM, stronger effect = higher value.
The nature of assay [4]: yeast AGP1-GFP level changes, GLN3 branch – cell-based, multiplex flow cytometry, S. cerevisiae, primary screen (AID 1887;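 active means GFP signal above the screen-wide mean plus 3 SD, that is over about 124.5% of the solvent control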;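 further: AGP1-GFP fusion strain of S. cerevisiae within a five-strain barcoded multiplex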). The note with it: 3 h, at 10 µM, stronger effect = higher value.
Assay [5] in a line: reduced mouse 2C T cell binding to pMHC/ICAM-1 vesicles – MLPCN validation set, flow cytometry, LFA-1/ICAM-1 modulator project, pilot screen (AID 2523;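 active means response below a set limit, under 55% cells CD8-positive and vesicle-bound, and CD8 cells' 90th-percentile brightness under 279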;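 on vesicle binding response: mean PE anti-B7-1 fluorescence of CD8+ cells relative to row control; 100% = QL9-loaded vesicles with DMSO vehicle in the same plate row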). The note with it: 2C mouse CD8+ T cells, at 7 µM, stronger effect = lower value; double positive events: measured here: CD8+/vesicle+ event percentage.
In assay [6] the target is Integrin beta-1 (Homo sapiens) + Integrin alpha-4 (Homo sapiens) (UniProt P13612+P05556). Kind of assay: alpha4beta1 integrin LIBS antibody binding reduction – U937 cells, HUTS-21 mAb, flow cytometry, validation set, VLA-4 allosteric modulator project, pilot screen (AID 2674;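 active means inhibition above 50%, about 3 SD of the validation set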;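 further: antibody binding induced by the VLA-4 ligand LDV present at three times its Kd; 0% = LDV ligand with antibody and no compound and 100% = antibody without LDV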). The note with it: HUTS-21 LIBS mAb binding, at 6.7 µM, stronger effect = higher value, binding induced by LDV ligand.
Chain of Integrin beta-1 (Homo sapiens) + Integrin alpha-4 (Homo sapiens) (P05556 whole entry, looked up): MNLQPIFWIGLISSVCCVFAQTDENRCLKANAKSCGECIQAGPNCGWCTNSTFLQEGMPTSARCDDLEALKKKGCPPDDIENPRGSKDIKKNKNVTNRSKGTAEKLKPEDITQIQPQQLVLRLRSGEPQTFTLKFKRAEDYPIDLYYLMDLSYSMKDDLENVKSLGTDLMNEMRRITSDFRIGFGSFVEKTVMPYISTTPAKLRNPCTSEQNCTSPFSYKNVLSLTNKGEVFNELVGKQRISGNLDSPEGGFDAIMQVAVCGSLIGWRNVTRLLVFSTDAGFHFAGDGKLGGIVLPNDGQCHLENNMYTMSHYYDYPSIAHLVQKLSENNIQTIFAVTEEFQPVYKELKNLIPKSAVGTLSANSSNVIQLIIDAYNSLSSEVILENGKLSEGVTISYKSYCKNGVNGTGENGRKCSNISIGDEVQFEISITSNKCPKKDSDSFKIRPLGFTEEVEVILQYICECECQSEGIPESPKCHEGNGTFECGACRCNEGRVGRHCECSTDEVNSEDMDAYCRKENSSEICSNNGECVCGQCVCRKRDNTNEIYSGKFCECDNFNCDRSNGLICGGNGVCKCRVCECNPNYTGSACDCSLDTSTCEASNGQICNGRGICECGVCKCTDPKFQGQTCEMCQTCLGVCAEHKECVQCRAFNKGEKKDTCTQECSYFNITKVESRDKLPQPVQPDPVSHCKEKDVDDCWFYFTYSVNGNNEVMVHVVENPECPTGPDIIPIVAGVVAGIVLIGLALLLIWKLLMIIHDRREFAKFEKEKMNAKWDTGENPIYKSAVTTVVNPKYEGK
Chain of Integrin beta-1 (Homo sapiens) + Integrin alpha-4 (Homo sapiens) (P13612 whole entry, looked up): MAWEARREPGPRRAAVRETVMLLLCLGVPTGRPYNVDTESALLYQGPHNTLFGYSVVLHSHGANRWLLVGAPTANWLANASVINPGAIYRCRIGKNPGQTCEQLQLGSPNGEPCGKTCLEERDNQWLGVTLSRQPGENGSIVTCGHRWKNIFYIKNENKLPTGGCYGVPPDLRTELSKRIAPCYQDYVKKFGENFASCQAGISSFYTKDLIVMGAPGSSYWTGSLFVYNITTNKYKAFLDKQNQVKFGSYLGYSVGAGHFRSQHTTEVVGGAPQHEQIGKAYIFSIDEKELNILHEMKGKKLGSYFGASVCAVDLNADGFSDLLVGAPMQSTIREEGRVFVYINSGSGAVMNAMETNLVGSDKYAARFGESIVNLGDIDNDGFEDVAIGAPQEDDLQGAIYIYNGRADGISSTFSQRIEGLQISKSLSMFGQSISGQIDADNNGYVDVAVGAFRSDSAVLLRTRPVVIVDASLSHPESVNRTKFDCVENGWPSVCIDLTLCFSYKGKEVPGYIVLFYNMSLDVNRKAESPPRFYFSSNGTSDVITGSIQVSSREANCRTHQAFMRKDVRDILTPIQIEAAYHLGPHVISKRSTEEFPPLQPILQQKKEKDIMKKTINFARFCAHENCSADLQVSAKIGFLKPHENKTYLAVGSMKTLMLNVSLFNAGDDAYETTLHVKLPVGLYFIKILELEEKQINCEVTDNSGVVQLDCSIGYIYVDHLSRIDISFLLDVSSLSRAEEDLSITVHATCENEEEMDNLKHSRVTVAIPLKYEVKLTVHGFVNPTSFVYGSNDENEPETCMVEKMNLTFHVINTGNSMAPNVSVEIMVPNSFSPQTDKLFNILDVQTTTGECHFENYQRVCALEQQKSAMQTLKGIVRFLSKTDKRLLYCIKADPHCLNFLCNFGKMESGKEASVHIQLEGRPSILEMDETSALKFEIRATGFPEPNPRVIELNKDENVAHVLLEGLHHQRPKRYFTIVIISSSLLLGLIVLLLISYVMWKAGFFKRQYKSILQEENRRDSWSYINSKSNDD

A short description of assay [7]: calorie-restriction mimetic ROS inhibitors, yeast – validation compound set, pilot screen (AID 2706;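 active means superoxide response below 65% of plate, a cut near 3 SD across the whole screen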;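 further: yeast exposed to compound for one week at 30 degrees C before staining; 100% = mean of all compound wells on the same plate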). To be noted: S. cerevisiae aging, superoxide DHE fluorescence; at 10 µM, stronger effect = lower value.
Assay [8] addresses Beta-adrenergic receptor kinase 1 (Homo sapiens) (UniProt P25098). The assay can be described thus: GRK2 binders displacing RNA aptamer, biochemical, validation, human GRK2, bead flow cytometry (AID 488806;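 active means aptamer binding inhibition above 30%, about 3 SD of noise from non-fluorescent compounds; inactive means inhibition at or below 30%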). The note with it: bead-bound GRK2, FAM-aptamer displacement, at 10 µM, stronger effect = higher value.
In assay [9] the target is Beta-2 adrenergic receptor (Homo sapiens) (UniProt P07550). The assay can be described thus: agonist-induced loss of surface beta2AR – cell-based, FAP fluorogen, flow cytometry, validation set, pilot screen (AID 504459;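 active means percent response above 42, roughly 3 SD of non-fluorescent test compounds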;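 further: agonist-driven loss of surface beta2AR via internalization measured by FAP dye flow cytometry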). To be noted: Am2.2-beta2AR cells, at 10 µM, stronger effect = higher value.
Chain of Beta-2 adrenergic receptor (Homo sapiens) (P07550 whole entry, looked up): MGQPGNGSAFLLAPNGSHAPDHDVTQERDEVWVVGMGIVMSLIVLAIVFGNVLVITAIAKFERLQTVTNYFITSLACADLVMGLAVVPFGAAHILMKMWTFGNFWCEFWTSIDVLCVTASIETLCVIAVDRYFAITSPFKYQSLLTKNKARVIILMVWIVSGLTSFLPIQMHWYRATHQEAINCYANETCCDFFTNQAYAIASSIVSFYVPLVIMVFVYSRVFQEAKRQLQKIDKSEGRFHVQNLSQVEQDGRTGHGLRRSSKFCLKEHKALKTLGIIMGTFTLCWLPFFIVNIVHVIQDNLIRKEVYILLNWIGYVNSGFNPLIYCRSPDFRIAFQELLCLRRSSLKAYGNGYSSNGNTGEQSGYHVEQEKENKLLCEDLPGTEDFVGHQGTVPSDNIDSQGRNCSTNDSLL
In assay [10] the target is AP-2 complex subunit beta (Homo sapiens) (UniProt P63010). The assay can be described thus: beta-arrestin/AP2 interaction blockers – biochemical, validation set, GST-AP2 beads, flow cytometry, pilot screen (AID 504541;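 active means inhibition above 54%, about 3 SD of non-fluorescent compounds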;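 further: AP2 carries R879A mutation and is captured from E. coli lysate; bead-bound FITC arrestin peptide fluorescence measuring arrestin peptide binding to AP2; 0% = DMSO wells and 100% = excess unlabeled arrestin peptide control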). To be noted: FITC arrestin peptide, at 10 µM, stronger effect = higher value, AP2 beta2 appendage fragment, R879A mutant.
Chain of AP-2 complex subunit beta (Homo sapiens) (P63010 whole entry, looked up, the tested form may be a part, one chain of several): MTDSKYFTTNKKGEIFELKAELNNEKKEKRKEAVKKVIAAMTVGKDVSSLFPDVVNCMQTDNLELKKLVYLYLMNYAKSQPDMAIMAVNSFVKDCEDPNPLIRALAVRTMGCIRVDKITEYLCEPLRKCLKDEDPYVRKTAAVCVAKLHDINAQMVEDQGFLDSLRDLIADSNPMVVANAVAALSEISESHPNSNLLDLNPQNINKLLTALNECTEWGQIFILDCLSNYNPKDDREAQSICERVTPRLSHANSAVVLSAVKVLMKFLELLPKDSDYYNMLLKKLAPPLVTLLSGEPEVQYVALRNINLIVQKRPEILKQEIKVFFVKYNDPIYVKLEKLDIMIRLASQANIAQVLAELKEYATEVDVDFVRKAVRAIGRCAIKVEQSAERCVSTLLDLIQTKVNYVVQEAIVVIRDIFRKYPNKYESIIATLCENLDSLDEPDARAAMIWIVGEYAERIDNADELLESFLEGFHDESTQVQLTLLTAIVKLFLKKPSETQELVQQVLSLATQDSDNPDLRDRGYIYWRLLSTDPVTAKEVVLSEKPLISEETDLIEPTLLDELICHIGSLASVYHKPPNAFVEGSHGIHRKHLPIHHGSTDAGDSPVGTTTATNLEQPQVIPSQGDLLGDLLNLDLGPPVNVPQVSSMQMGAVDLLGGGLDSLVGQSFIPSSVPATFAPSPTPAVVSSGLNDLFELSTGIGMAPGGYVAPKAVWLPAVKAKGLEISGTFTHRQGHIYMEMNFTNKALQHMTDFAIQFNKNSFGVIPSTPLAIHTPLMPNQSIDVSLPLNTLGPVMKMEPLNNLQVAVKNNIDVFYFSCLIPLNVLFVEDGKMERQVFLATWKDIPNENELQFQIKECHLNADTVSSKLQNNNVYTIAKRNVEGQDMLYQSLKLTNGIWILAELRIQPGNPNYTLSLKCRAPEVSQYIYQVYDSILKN
A short description of assay [11]: cytosolic pH regulators acting via V-ATPase – S. cerevisiae, pHLuorin, HTS validation (AID 504600; in the data active means response above about 15%;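 further: plate controls were DMSO for no effect and reference compound for full effect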). To be noted: V-ATPase proton transport, at 10 µM, stronger effect = higher value.
The test system of assay [12] is anti-desmoglein-3 scFv antibody binding to human DSG3. Kind of assay: blockers of pathogenic pemphigus antibody–desmoglein-3 binding – biochemical, validation compound set, bead-based, flow cytometry, pilot screen (AID 588368;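 active means binding below the plate cutoff, the plate median minus 3 SD, with a reading above zero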;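 further: signal is the median channel fluorescence of bead-bound GFP antibody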). The note with it: Protein G beads, DSG3-Fc, scFv-GFP binding, at 10 µM, stronger effect = lower value.
A short description of assay [13]: Nile Red efflux blockade in pump-expressing yeast – validation compound set, multiplex, phenotypic, pilot screen (AID 588506).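 Further: Nile Red retained in cells so higher fluorescence means more efflux inhibition; 0 = negative control wells and 1 = enniatin B 25 µM full block.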 The note with it: S. cerevisiae pump-expressing triplex, Nile Red efflux flow cytometry; at 10 µM; stronger effect = higher value; the pumps come from Candida albicans.
Assay [14] has as its target ATP-binding cassette sub-family B member 6 (Homo sapiens) (UniProt Q9NP58). Kind of assay: blockers of ABCB6-driven porphyrin uptake – K562-ABCB6 cells, flow cytometry, validation set, pilot screen (AID 588550;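 active means inhibition above the screen-wide mean plus 3 SD, about 51%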;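 further: 0% = DMSO wells and 100% = benzethonium chloride 70 µM positive control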). The note with it: K562-ABCB6 porphyrin accumulation, 1 h, at 10 µM, stronger effect = higher value.
A short description of assay [15]: AML differentiation inducers, ER-HoxA9 marrow cells – cell-based, GFP/MAC1 double positive, flow cytometry, validation set, primary screen (AID 588685;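 active means differentiation response of at least 50%, scaled between solvent and reference control, from cells with both markers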;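 further: compound exposure lasts four days before antibody staining and flow analysis; 0% = DMSO wells and 100% = 5 µM fulvestrant positive control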). The note with it: stronger effect = higher value, normalized: vehicle 0, fulvestrant 100.
Assay [16] in a line: TOR pathway GLN3 branch reporter MEP2-GFP changes – S. cerevisiae, multiplex flow cytometry, primary screen (AID 1867;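 active means GFP response, as percent of the DMSO control, above the screen-wide mean plus 3 SD, about 139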;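 further: median GFP channel fluorescence of barcode-gated MEP2-GFP cells measured by flow cytometry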). The note with it: S. cerevisiae MEP2-GFP strain, 3 h, at 10 µM, stronger effect = higher value, 100% means same as DMSO wells.

Results filed as inconclusive are left out. Active and inactive are the calls of the source.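 How the source made its calls, unless noted: active means efflux inhibition above 0.42, the validation set average plus 4 SD; inconclusive means no clear call, values can overlap the other calls; inactive means the rest.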

This is an account of results in PubChem BioAssay.

One may read the inhibition as the relative decrease from the control value, in per cent.

Chain of Beta-adrenergic receptor kinase 1 (Homo sapiens) (P25098 whole entry, looked up): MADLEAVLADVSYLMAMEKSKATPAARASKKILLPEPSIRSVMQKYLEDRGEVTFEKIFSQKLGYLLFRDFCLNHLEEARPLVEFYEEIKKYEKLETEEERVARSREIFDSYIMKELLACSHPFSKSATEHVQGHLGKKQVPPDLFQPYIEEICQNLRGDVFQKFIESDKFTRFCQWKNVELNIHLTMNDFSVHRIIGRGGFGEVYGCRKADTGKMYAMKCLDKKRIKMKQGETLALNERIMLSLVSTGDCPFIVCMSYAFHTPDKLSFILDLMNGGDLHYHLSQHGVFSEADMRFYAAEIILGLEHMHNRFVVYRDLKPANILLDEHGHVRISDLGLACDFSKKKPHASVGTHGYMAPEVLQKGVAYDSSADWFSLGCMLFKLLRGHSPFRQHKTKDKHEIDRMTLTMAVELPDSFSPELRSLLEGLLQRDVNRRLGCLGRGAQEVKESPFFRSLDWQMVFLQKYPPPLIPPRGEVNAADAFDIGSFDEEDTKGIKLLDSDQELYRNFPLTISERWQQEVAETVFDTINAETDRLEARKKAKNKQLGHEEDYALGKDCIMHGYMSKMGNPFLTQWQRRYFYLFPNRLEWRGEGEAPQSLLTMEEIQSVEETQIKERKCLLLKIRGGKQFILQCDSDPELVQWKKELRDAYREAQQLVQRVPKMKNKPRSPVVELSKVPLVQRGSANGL
Chain of ATP-binding cassette sub-family B member 6 (Homo sapiens) (Q9NP58 whole entry, looked up): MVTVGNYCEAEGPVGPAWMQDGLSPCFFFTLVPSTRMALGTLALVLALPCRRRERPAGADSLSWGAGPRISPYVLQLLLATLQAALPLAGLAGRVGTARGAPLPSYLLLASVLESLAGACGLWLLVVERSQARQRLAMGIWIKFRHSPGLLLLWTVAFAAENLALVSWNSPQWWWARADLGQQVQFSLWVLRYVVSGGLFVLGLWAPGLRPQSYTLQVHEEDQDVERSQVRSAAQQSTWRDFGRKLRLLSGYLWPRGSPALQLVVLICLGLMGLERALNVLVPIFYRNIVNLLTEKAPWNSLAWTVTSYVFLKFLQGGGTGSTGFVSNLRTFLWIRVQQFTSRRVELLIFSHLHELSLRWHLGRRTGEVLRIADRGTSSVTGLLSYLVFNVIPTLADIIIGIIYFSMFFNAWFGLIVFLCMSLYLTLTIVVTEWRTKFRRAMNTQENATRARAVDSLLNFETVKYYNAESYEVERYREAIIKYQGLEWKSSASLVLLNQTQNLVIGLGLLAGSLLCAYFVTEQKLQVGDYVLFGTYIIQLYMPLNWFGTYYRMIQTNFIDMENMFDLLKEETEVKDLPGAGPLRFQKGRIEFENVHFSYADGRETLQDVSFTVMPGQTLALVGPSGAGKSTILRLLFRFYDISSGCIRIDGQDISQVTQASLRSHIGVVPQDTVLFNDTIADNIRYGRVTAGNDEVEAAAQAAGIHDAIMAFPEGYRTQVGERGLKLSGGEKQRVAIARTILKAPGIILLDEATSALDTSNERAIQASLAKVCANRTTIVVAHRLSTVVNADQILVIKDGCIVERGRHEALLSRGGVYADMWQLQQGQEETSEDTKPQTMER

On to `COc1ccc(CN(C)CCc2ccccn2)cc1OC`, for which, in assay [1], the percent of DMSO control GFP was 104% (inactive). In addition, the percent response of DMSO control in assay [2] is 102% (inactive). Further, the GFP response vs DMSO in assay [3] is 74.3% (inactive). The GFP response, % of DMSO in assay [4] was 90.6% (inactive). This compound showed a double positive events in assay [5] of 55.5%. For the same compound, the vesicle binding response in assay [5] is 91.8% (inactive). The inhibition in assay [6] was -15.4% (inactive); in assay [10] it was -9.53% (inactive); in assay [14], 2% (inactive). Further, in assay [7], the superoxide response (% of plate) is 95.8% (inactive). In addition, the aptamer binding inhibition in assay [8] was 3% (inactive). Also, the response in [9] was 6.81% (inactive); in assay [11], 20.5% (active). Besides, the binding (% of control) in [12] is 98.7% (inactive). For the same compound, in assay [13], the efflux inhibition (fraction of control) is -0.03 (inactive). The differentiation response in assay [15] was -28% (inactive).

`C[C@]12C=CC(=O)C=C1CCC1C3CC[C@](O)(C(=O)CO)[C@@]3(C)CC3OC312` (stereo not given in full): in assay [1], the percent of DMSO control GFP was 102% (inactive). Further, the percent response of DMSO control in assay [2] is 95.8% (inactive). For the same compound, the GFP response vs DMSO in [3] was 85.4% (inactive). Also, in assay [4], the GFP response, % of DMSO is 101% (inactive). Further, the double positive events in [5] came out at 76.1%. For the same compound, in assay [5], the vesicle binding response is 298% (inactive). In addition, the inhibition was 5.03% (inactive) in assay [6], -1.32% (inactive) in [10] and 113% (active) in [14]. Also, in [7], the superoxide response (% of plate) is 87.7% (inactive). Besides, in assay [8], the aptamer binding inhibition is 2% (inactive). Moreover, the figures for the response in [9] and in assay [11] were 2.49% (inactive) and -0.61% (inactive), respectively. The binding (% of control) in assay [12] is 102% (inactive). Moreover, the efflux inhibition (fraction of control) in assay [13] was 0.22 (inactive). In addition, in assay [15], the differentiation response was -13.6% (inactive).

For the compound `CCCCC/C=C\C[C@H](O)/C=C/c1cccc(C[C@H](O)CCCCO)n1`, the percent of DMSO control GFP in assay [1] was 97.9% (inactive). In addition, the GFP response vs DMSO in [16] was 111% (inactive); in assay [3] it was 75.9% (inactive). Further, the percent response of DMSO control in [2] was 111% (inactive). For the same compound, the double positive events in [5] stood at 52.3%. In addition, the vesicle binding response in assay [5] is 41.1% (active). The inhibition is -3.24% (inactive) in assay [6], -4.61% (inactive) in assay [10] and 10% (inactive) in [14]. For the same compound, the superoxide response (% of plate) in assay [7] was 116% (inactive). The aptamer binding inhibition in [8] was 1% (inactive). The response in assay [9] is -7.36% (inactive); in assay [11], 1.37% (inactive). Moreover, the binding (% of control) in [12] was 103% (inactive). Besides, the efflux inhibition (fraction of control) in assay [13] is 0.16 (inactive). The differentiation response in assay [15] was -2.46% (inactive).

In the case of `Nc1c2c(nc3ccccc13)CCCC2`, the percent of DMSO control GFP in assay [1] was 89.5% (inactive). Besides, the GFP response vs DMSO was 112% (inactive) in [16] and 69.9% (inactive) in assay [3]. For the same compound, the percent response of DMSO control in assay [2] was 99.2% (inactive). This compound also showed a double positive events in assay [5] of 68.9%. Moreover, in [5], the vesicle binding response is 258% (inactive). In addition, the inhibition was 1.61% (inactive) in assay [6], 3.69% (inactive) in [10] and 11% (inactive) in assay [14]. In addition, in assay [7], the superoxide response (% of plate) was 105% (inactive). The aptamer binding inhibition in [8] was 2% (inactive). Besides, the response is -14.3% (inactive) in [9] and 7.21% (inactive) in assay [11]. Further, the binding (% of control) in assay [12] was 104% (inactive). For the same compound, the efflux inhibition (fraction of control) in assay [13] is 0.05 (inactive). Besides, the differentiation response in assay [15] was -5.73% (inactive).

On to `Cc1cc(C)c2c(CCl)cc(=O)oc2c1`, for which, in [1], the percent of DMSO control GFP was 98.7% (inactive). Moreover, the percent response of DMSO control in assay [2] is 107% (inactive). Besides, in assay [3], the GFP response vs DMSO is 127% (inactive). Moreover, the GFP response, % of DMSO in assay [4] is 115% (inactive). Further, the double positive events in assay [5] was found to be 60.3%. The vesicle binding response in assay [5] is 174% (inactive). The inhibition in [6] was 33.8% (inactive); in assay [10], 2.3% (inactive); in assay [14] it was 4% (inactive). Also, in assay [7], the superoxide response (% of plate) is 93% (inactive). The aptamer binding inhibition in assay [8] was -2% (inactive). The response is -0.73% (inactive) in [9] and 63.9% (active) in assay [11]. Moreover, the binding (% of control) in assay [12] was 96.2% (inactive). Also, the efflux inhibition (fraction of control) in [13] was 0.08 (inactive). The differentiation response in [15] was 4.86% (inactive).
